Measured values as given in the supplement of paper PMC6555819.

Legend:
Assay in all cases: PBM binding z-score (relative to random genomic background probes); higher = stronger binding; sequences stand for … in GC…GCGATTGACAGCGTAGAATGAAGG
[1] = system: FXR:RXRa (NR concentration 270 nM, RXRa partner concentration 90 nM)
Summary of the method: (§1)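 Scanned fluorescence from custom Agilent 4×180K protein-binding microarrays was regression-normalized. Binding z-scores use random background probes as reference. Ligand-free nuclear receptor dimers were incubated on the arrays for 1 h and detected with antibodies against each partner (one per run).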

[2] = system: LXRa:RXRa (NR concentration 270 nM, RXRa partner concentration 90 nM)
Summary of the method: as §1

[3] = system: LXRa homodimer (NR concentration 270 nM)
Summary of the method: as §1

[4] = system: LXRb:RXRa (NR concentration 270 nM, RXRa partner concentration 90 nM)
Summary of the method: as §1

[5] = system: LXRb homodimer (NR concentration 270 nM)
Summary of the method: as §1

[6] = system: PPARa:RXRa (NR concentration 270 nM, RXRa partner concentration 90 nM)
Summary of the method: as §1

[7] = system: PPARg:RXRa (NR concentration 180 nM, RXRa partner concentration 90 nM)
Summary of the method: as §1

[8] = system: PPARg:RXRa 270nM:90nM, anti-RXR (NR concentration 270 nM, RXRa partner concentration 90 nM)
Summary of the method: as §1

[9] = system: PPARg:RXRa 30nM:10nM, anti-RXR (NR concentration 30 nM, RXRa partner concentration 10 nM)
Summary of the method: as §1

[10] = system: PPARg:RXRa 90nM:30nM, anti-RXR (NR concentration 90 nM, RXRa partner concentration 30 nM)
Summary of the method: as §1

[11] = system: PPARg:RXRa DBDmut IVT, anti-RXR (DBD mutation: RXRa K156A/R161A, NR concentration 270 nM, RXRa partner concentration 90 nM)
Summary of the method: as §1

[12] = system: PPARg:RXRa IVT, anti-PPARg (NR concentration 270 nM, RXRa partner concentration 90 nM)
Summary of the method: as §1

[13] = system: PPARg DBDmut:RXRa IVT, anti-PPARg (DBD mutation: PPARg1 K132A/R137A, NR concentration 270 nM, RXRa partner concentration 90 nM)
Summary of the method: as §1

[14] = system: PPARg DBDmut IVT, anti-PPARg (DBD mutation: PPARg1 K132A/R137A, NR concentration 270 nM)
Summary of the method: as §1

[15] = system: PPARg homodimer (NR concentration 180 nM)
Summary of the method: as §1

[16] = system: PXR:RXRa (NR concentration 270 nM, RXRa partner concentration 90 nM)
Summary of the method: as §1

[17] = system: PXR homodimer (NR concentration 270 nM)
Summary of the method: as §1

[18] = system: RARa:RXR (NR concentration 270 nM, RXRa partner concentration 90 nM)
Summary of the method: as §1

[19] = system: RARa homodimer (NR concentration 270 nM)
Summary of the method: as §1

[20] = system: RARb:RXRa (NR concentration 270 nM, RXRa partner concentration 90 nM)
Summary of the method: as §1

Sequence	PBM binding z-score [1]	PBM binding z-score [2]	PBM binding z-score [3]	PBM binding z-score [4]	PBM binding z-score [5]	PBM binding z-score [6]	PBM binding z-score [7]	PBM binding z-score [8]	PBM binding z-score [9]	PBM binding z-score [10]	PBM binding z-score [11]	PBM binding z-score [12]	PBM binding z-score [13]	PBM binding z-score [14]	PBM binding z-score [15]	PBM binding z-score [16]	PBM binding z-score [17]	PBM binding z-score [18]	PBM binding z-score [19]	PBM binding z-score [20]
ACAGACAGGTGAGTGAAGGTAACTCGGCTGGACG	0.29	0.0989	-0.627	-0.781	-0.86	-0.0904	0.606	0.0767	-0.28	-0.126	0.175	0.33	-0.433	-0.413	0.0145	-0.486	-0.431	-0.0751	-0.294	0.411
GCTTACGAGTCAAAGGTTATAGCATGAATAGAAT	2.49	3	-0.0276	2.72	-0.261	4.52	5.72	6.18	4.17	6.28	-0.0786	1.3	0.924	-0.155	0.792	2.73	-0.0683	4.4	-0.195	1.78
CCAACGAGGGCATGAGTTGATAGCAAATGCCGAT	0.351	0.134	-0.411	-0.153	-0.701	0.994	1.05	0.858	-0.155	0.242	1.66	1.08	-0.303	-0.467	-0.0585	0.213	-0.173	0.447	-0.402	1.69
CTCGAAAGGTCGGTTGCGGTGAGTATACGGATAA	2.08	1.5	0.16	1.38	0.241	2.17	0.168	0.893	0.195	0.654	0.303	0.901	0.157	0.202	0.797	1.4	-0.173	1.62	-0.203	2.92
TCTTGTAGCTCAAAGGTTAAGAAAGCCGAAGCCT	0.766	1.08	-0.349	1.32	-0.747	3.36	4.77	6.09	4.64	6.1	1.21	1.99	0.0313	-0.321	0.397	1.27	-0.227	1.83	-0.437	1.61
TAGCCTAGGTCGTGCGGGCCAGTATAGTGTCGGC	-0.111	-0.0321	-0.956	-0.439	-0.768	0.275	-0.525	-0.186	-0.812	-0.477	-0.622	0.425	-0.497	-1.13	-1.3	-0.419	-0.881	-0.166	-1.19	0.97
AATATAGGGTCATCGTAGGCCAGAGTACGCACAG	7.57	6.66	2.71	5	1.56	6.26	7.29	6.57	3.61	5.37	4.87	5.42	1.96	1.99	2.4	4.98	0.973	5.35	1.7	4.58
GCTAGTTGGTGAGTAAAAGGTCACACACCGGTCG	3.1	3.92	3.81	3.79	-0.0196	4.55	3.87	5.23	3.09	4.99	0.239	2.74	0.00849	0.663	3.73	4.81	0.986	5.64	0.736	4.05
GATACAGGGTCAGCTAGAGGCCAGAGTGTGGAAA	4.82	3.13	-0.348	2.53	-0.522	4.62	3.38	3.34	0.644	2.07	0.974	2.4	-0.57	-0.662	3.47	3.5	0.00381	4.66	-0.116	4.25
GCTGCTAGGCCAACTGATGGTCAGCTAAAGCTCG	-0.828	-0.78	-0.908	-1.3	-1.01	-1.2	-0.468	-0.849	-1.22	-1.14	1.28	-0.0931	-1.27	-1.3	-0.811	-0.987	-0.793	-0.653	-1.39	0.829
CCGACTGGGGGAAAGGTTACCATACTCAGTACGA	1.81	2.38	0.42	3.4	3.72	5.42	9.9	9.24	8.87	9.88	2.52	5.31	3.53	3.07	1.86	2.63	0.241	3.24	0.206	2.04
TTACCAAGGTGAAAGGACGTTGATGCACGCCTTG	0.449	0.351	-0.414	0.198	-0.801	1.72	2.29	3.48	1.96	3.14	1.91	2.84	0.863	0.655	0.691	-0.0719	-0.136	0.603	-0.181	1.6
ATCGAAAGTTCGTGAGGTGAGTATACAGAAAGGC	1.21	1.26	0.0798	0.398	-0.197	1.88	0.759	0.561	0.146	0.655	-1.13	0.316	0.654	0.402	0.342	1.08	0.69	1.39	0.453	2.17
AGACTGAGGTTAAGATCAGGGAAACAGAATACAT	2.11	1.75	-0.133	1.6	-0.417	2.92	1.21	1.18	0.748	0.879	0.0393	0.554	-0.0816	-0.0692	0.531	0.903	0.258	1.84	-0.0293	1.7
